This is an account of results in PubChem BioAssay (NCATS).

Results filed as inconclusive are left out. Active and inactive are the calls of the source. Calls follow the shape of the dose curve; as a rule, active = well fitted curve in the direction sought with a large enough effect; inconclusive = small, poorly fitted or top-dose-only effect, or another doubt; inactive = no such curve, though single readings can be large; an effect the other way counts as inactive or inconclusive.

Assay [1] is described as follows: Quantitative High-Throughput drug screen in 47 multiple myeloma cell lines against the NCATS MIPE library collection: JJN3_DSMZ cell viability assay (AID 1918966; also: nearly all actives have a fitted effect of over 50% in size; also: potency is read from the fitted curve at half-maximal effect). A digest of the protocol: (§1)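 Viability readout: CellTiter-Glo luminescence following 5 min room-temperature incubation with reagent. Prior exposure: 48 h, 37C, humidified 5% CO2, 500 cells per well.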

The nature of assay [2]: Quantitative High-Throughput drug screen in 47 multiple myeloma cell lines against the NCATS MIPE library collection: H1112_PLB cell viability assay (AID 1918967; also: nearly all actives have a fitted effect of over 30% in size; also: potency is read from the fitted curve at half-maximal effect). A digest of the protocol:
as §1

Assay [3] is described as follows: Quantitative High-Throughput drug screen in 47 multiple myeloma cell lines against the NCATS MIPE library collection: Karpas25_ECACC cell viability assay (AID 1918968; also: nearly all actives have a fitted effect of over 35% in size; also: potency is read from the fitted curve at half-maximal effect). The method in brief: as §1
Assay [4] in a line: Quantitative High-Throughput drug screen in 47 multiple myeloma cell lines against the NCATS MIPE library collection: KMS12PE_JCRB cell viability assay (AID 1918972). Also: nearly all actives have a fitted effect of over 30% in size. Also: potency is read from the fitted curve at half-maximal effect. The method in brief:
(§2)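 Approved and investigational drugs from MIPE 4.0 were added by pin tool to 500 cells per well. After 48 hours at 37C, ATP-based CellTiter-Glo luminescence indicated remaining viability.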

A short description of assay [5]: Quantitative High-Throughput drug screen in 47 multiple myeloma cell lines against the NCATS MIPE library collection: MOLP8_DSMZ cell viability assay (AID 1918977). Also: nearly all actives have a fitted effect of over 45% in size. Also: potency is read from the fitted curve at half-maximal effect. The method in brief: (§3)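 MIPE 4.0 approved/investigational drugs; 500 cells/well; 48 h 37 °C humidified 5% CO2; CTG luminescence readout; DMSO = 100%, media = 0% viability.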
Assay [6] is described as follows: Quantitative High-Throughput drug screen in 47 multiple myeloma cell lines against the NCATS MIPE library collection: OCIMY1_PLB cell viability assay (AID 1918979). Also: nearly all actives have a fitted effect of over 35% in size. Also: potency is read from the fitted curve at half-maximal effect. The method in brief:
as §3

A short description of assay [7]: Quantitative High-Throughput drug screen in 47 multiple myeloma cell lines against the NCATS MIPE library collection: MM1R_ATCC cell viability assay (AID 1918981). Also: nearly all actives have a fitted effect of over 35% in size. Also: potency is read from the fitted curve at half-maximal effect. A digest of the protocol:
as §3

The nature of assay [8]: Quantitative High-Throughput drug screen in 47 multiple myeloma cell lines against the NCATS MIPE library collection: LP1_DSMZ cell viability assay (AID 1918982). Also: nearly all actives have a fitted effect of over 35% in size. Also: potency is read from the fitted curve at half-maximal effect. The method in brief: as §3
The nature of assay [9]: Quantitative High-Throughput drug screen in 47 multiple myeloma cell lines against the NCATS MIPE library collection: KMS28PE_JCRB cell viability assay (AID 1918983). Also: nearly all actives have a fitted effect of over 35% in size. Also: potency is read from the fitted curve at half-maximal effect. The method in brief:
as §3

The nature of assay [10]: Quantitative High-Throughput drug screen in 47 multiple myeloma cell lines against the NCATS MIPE library collection: KMS34_JCRB cell viability assay (AID 1918985). Also: nearly all actives have a fitted effect of over 40% in size. Also: potency is read from the fitted curve at half-maximal effect. The method in brief:
as §3

A short description of assay [11]: Quantitative High-Throughput drug screen in 47 multiple myeloma cell lines against the NCATS MIPE library collection: KMS21BM_JCRB cell viability assay (AID 1918974). Also: potency is read from the fitted curve at half-maximal effect. As to conditions: ATP luminescence, 48 h; viability: at 45.8 µM (top of the series) unless noted. The method in brief: as §1
The nature of assay [12]: Quantitative High-Throughput drug screen in 47 multiple myeloma cell lines against the NCATS MIPE library collection: NCIH929_DSMZ cell viability assay (AID 1918978). Also: nearly all actives have a fitted effect of over 35% in size. Also: potency is read from the fitted curve at half-maximal effect. A digest of the protocol:
as §3

Assay [13] can be described thus: Quantitative High-Throughput drug screen in 47 multiple myeloma cell lines against the NCATS MIPE library collection: MM1S_ATCC cell viability assay (AID 1918980). Also: nearly all actives have a fitted effect of over 45% in size. Also: potency is read from the fitted curve at half-maximal effect. The method in brief: as §3
Assay [14] can be described thus: Quantitative High-Throughput drug screen in 47 multiple myeloma cell lines against the NCATS MIPE library collection: KMS27_JCRB cell viability assay (AID 1918970). Also: nearly all actives have a fitted effect of over 30% in size. The method in brief:
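KMS27_JCRB myeloma cells, 500 per well, exposed 48 h at 37 C, 5% CO2 to MIPE 4.0 compounds. Viability from ATP by CellTiter-Glo luminescence, normalized to DMSO (100%) and medium-only (0%) wells.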

A short description of assay [15]: Quantitative High-Throughput drug screen in 47 multiple myeloma cell lines against the NCATS MIPE library collection: KMS26_JCRB cell viability assay (AID 1918975). Also: nearly all actives have a fitted effect of over 45% in size. Also: potency is read from the fitted curve at half-maximal effect. A digest of the protocol:
(§4)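 qHTS of the MIPE 4.0 collection: 500 myeloma cells/well, 48 h drug exposure at 37C in 5% CO2, then CellTiter-Glo for 5 min at room temperature before luminescence reading.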

Assay [16] in a line: Quantitative High-Throughput drug screen in 47 multiple myeloma cell lines against the NCATS MIPE library collection: KMS12BM_JCRB cell viability assay (AID 1918971). Also: nearly all actives have a fitted effect of over 35% in size. Also: potency is read from the fitted curve at half-maximal effect. A digest of the protocol:
as §4

Assay [17] in a line: Quantitative High-Throughput drug screen in 47 multiple myeloma cell lines against the NCATS MIPE library collection: KMS20_JCRB cell viability assay (AID 1918973). Also: potency is read from the fitted curve at half-maximal effect; nearly all actives have a fitted effect of over 45% in size. The method in brief:
as §1

Assay [18] is described as follows: Quantitative High-Throughput drug screen in 47 multiple myeloma cell lines against the NCATS MIPE library collection: MMM1_PLB cell viability assay (AID 1918976). A digest of the protocol: as §3
The nature of assay [19]: Quantitative High-Throughput drug screen in 47 multiple myeloma cell lines against the NCATS MIPE library collection: L363_DSMZ cell viability assay (AID 1918984). Also: nearly all actives have a fitted effect of over 40% in size. Also: potency is read from the fitted curve at half-maximal effect. The method in brief: as §3
Assay [20] in a line: Quantitative High-Throughput drug screen in 47 multiple myeloma cell lines against the NCATS MIPE library collection: INA6_PLB cell viability assay (AID 1918965; also: potency is read from the fitted curve at half-maximal effect; nearly all actives have a fitted effect of over 55% in size). A digest of the protocol: as §2

In the case of `C=C(c1ccc(C(=O)O)cc1)c1cc2c(cc1C)C(C)(C)CCC2(C)C`, the Potency result in assay [1], in assay [2], in assay [4], in assay [5], in assay [6] and in [7] was “inactive” throughout. Also, the Potency entry in [8], in assay [9] and in assay [10] was “inactive” in each case. Moreover, the Potency in [3] is 14.8 µM (active).

For the molecule `COc1cc(OC)c(C(=O)CCCN2CCCC2)c(OC)c1`, the Potency is 0.059 µM (active) in assay [1], 18.7 µM (active) in assay [11] and 16.6 µM (active) in [13]. Moreover, the Potency entry in assay [2], in assay [3], in assay [4], in [5], in assay [12] and in [6] was “inactive” throughout. Further, the Potency result in assay [7], in [8] and in assay [10] was “inactive” in each case.

As for `CC(C)(S)[C@@H](N)C(=O)O`, the Potency entry in assay [1], in assay [2], in assay [14], in [4], in assay [11] and in assay [15] was “inactive” throughout. For the same molecule, the Potency entry in [5], in [12], in [6], in [8] and in assay [9] was “inactive” each time.

Regarding `CC[C@]1(O)C[C@H]2CN(CCc3c([nH]c4ccccc34)[C@@](C(=O)OC)(c3cc4c(cc3OC)N(C=O)[C@H]3[C@@](O)(C(=O)OC)[C@H](OC(C)=O)[C@]5(CC)C=CCN6CC[C@]43[C@@H]65)C2)C1`, the Potency is 0.0935 µM (active) in assay [1]; 0.0093 µM (active) in assay [2]; 0.0105 µM (active) in [3]; 0.0019 µM (active) in assay [16]; 0.0743 µM (active) in assay [4]; 0.0148 µM (active) in [17]. Besides, the Potency in [15] was 0.0372 µM (active); in assay [18], 1.05 µM (active); in assay [12], 0.0235 µM (active); in assay [6], 0.059 µM (active); in assay [9], 0.0047 µM (active); in [19], 0.132 µM (active). The Potency in assay [10] was 0.0019 µM (active).

In the case of `CCN(CCO)CCCC(C)Nc1ccnc2cc(Cl)ccc12` (centres undefined), the Potency result in [1], in [2], in assay [4], in assay [11], in assay [15] and in assay [5] was “inactive” throughout. Also, the Potency entry in [12], in [6], in assay [8], in assay [9] and in [10] was “inactive” in each case.

For `CCN(CC)C(=S)SSC(=S)N(CC)CC`, the Potency in assay [1] is 0.0166 µM (active); in assay [2] it was 0.001 µM (active); in assay [3] it was 0.001 µM (active); in [16], 0.0093 µM (active); in assay [15], 0.0105 µM (active); in assay [18], 0.0187 µM (active). Besides, the Potency in [5] was 0.0093 µM (active); in assay [6], 0.0235 µM (active); in assay [13] it was 0.0093 µM (active); in [7] it was 0.0093 µM (active); in assay [8], 0.0209 µM (active); in assay [9], 0.0118 µM (active). Further, in assay [10], the Potency was 0.0235 µM (active). Also, in [19], the Potency result was “inactive”.

Turning to `O=C(NC(Cc1cc(=O)[nH]c2ccccc12)C(=O)O)c1ccc(Cl)cc1` (centres undefined), the Potency in assay [1] and in assay [18] was 9.35 µM (active) throughout. Moreover, the Potency result in [2], in [16], in assay [5], in assay [12], in [6] and in assay [7] was “inactive” in each case. In assay [8], the Potency entry was “inactive”.

For `CNC[C@H](O)c1ccc(O)c(O)c1`, the Potency in [1] was 13.6 µM (active); in assay [3], 5.4 µM (active); in assay [16] it was 19.1 µM (active); in assay [17], 10.8 µM (active); in [15], 10.8 µM (active); in assay [18], 6.79 µM (active). Further, the Potency in assay [5] is 8.55 µM (active); in assay [6] it was 38.2 µM (active); in assay [13], 17.1 µM (active); in assay [7], 6.05 µM (active); in assay [8], 30.3 µM (active); in [9] it was 13.6 µM (active). Moreover, in assay [10], the Potency was 30.3 µM (active). The Potency entry in assay [2], in assay [4], in [12] and in [19] was “inactive” throughout.

As to `CN1CCC(=C2c3ccccc3CCc3sccc32)CC1`, the Potency in [20] was 16.6 µM (active); in assay [4], 23.5 µM (active). For the same molecule, the Potency result in assay [2], in assay [5], in assay [12], in assay [7], in assay [8] and in [9] was “inactive” each time. Further, the Potency result in [10] was “inactive”.

As to `C[C@@H](N)C1CCC(C(=O)Nc2ccncc2)CC1` (some centres undefined), the Potency entry in assay [1], in assay [5], in assay [13], in [7], in assay [8] and in assay [10] was “inactive” throughout. For the same molecule, the Potency in assay [2] is 14.8 µM (active); in assay [3], 26.4 µM (active).

For `CCCCC(CC)COC(=O)C(C#N)=C(c1ccccc1)c1ccccc1` (centres undefined), the Potency result in [1], in [2], in assay [3], in assay [4], in assay [15] and in assay [5] was “inactive” in each case. Besides, the Potency entry in [12], in [6], in assay [7], in [9] and in assay [10] was “inactive” in each case.

Take `O=c1cc(N2CCOCC2)oc2c(-c3ccccc3)cccc12`: the Potency is 16.6 µM (active) in [1]; 7.43 µM (active) in [3]; 14.8 µM (active) in [16]; 7.43 µM (active) in [15]; 18.7 µM (active) in assay [18]; 7.43 µM (active) in [5]. In addition, the Potency in assay [6] was 11.8 µM (active); in assay [13], 14.8 µM (active); in assay [7], 7.43 µM (active); in assay [8], 11.8 µM (active); in assay [9], 10.5 µM (active); in [10], 11.8 µM (active). For the same molecule, the Potency entry in [14], in [4] and in assay [11] was “inactive” in each case.

Take `Nc1cccc2c1CN(C1CCC(=O)NC1=O)C2=O` (centres undefined): the Potency in [1] is 1.71 µM (active); in assay [3] it was 4.81 µM (active); in assay [15], 0.605 µM (active); in assay [18], 0.429 µM (active); in assay [9] it was 0.171 µM (active). Besides, the Potency entry in [2], in assay [4], in [5] and in assay [10] was “inactive” in each case.
